Values without a mark were called inactive. Calls of active or inactive are those of the source. The call rests on the fitted dose curve; in most records, active means well fitted curve in the direction sought with a large enough effect; inconclusive means small, poorly fitted or top-dose-only effect, or effect the other way, or another doubt; inactive means no such curve, though single readings can be large or run the other way.
experiment: Inducers of the Endoplasmic Reticulum Stress Response (ERSR) in human glioma: Validation (AID 504836); details: human glioma cells, ER stress response reporter; series mostly up to 38.3 µM; activation: at the top concentration; further: 0% is about no effect
Procedure, shortened: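 Stably transfected U87-MG glioma cells carrying a GRP78-based luciferase sensor; 16 h compound incubation. Luminescence end-point read 10 min after Bright-Glo addition at room temperature.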

Row | Compound | activation | outcome
1 | CCN(CC)CCNC(=O)c1cc(S(C)(=O)=O)ccc1OC | -1.39% | –
2 | CN1CCN(CC(=O)N2c3ccccc3C(=O)Nc3cccnc32)CC1 | 0.906% | –
3 | CCN(CC)C(C)CN1c2ccccc2Sc2ccccc21 (centres undefined) | -2.1% | –
4 | CC(=O)Oc1cc(C(C)C)c(OCCN(C)C)cc1C | -2.7% | –
5 | CCOC(=O)[C@H](CCc1ccccc1)N[C@@H](C)C(=O)N1[C@H](C(=O)O)C[C@H]2CCCC[C@@H]21 | -0.187% | –
6 | CC(C)(C)NCC(O)c1cc(O)cc(O)c1 (centres undefined) | 2.91% | –
7 | c1ccc2c(c1)CCCC2C1=NCCN1 (centres undefined) | -2.31% | –
8 | NC(=O)c1cnccn1 | -2.75% | –
9 | O=c1[nH]c(=O)n([C@H]2C[C@H](O)[C@@H](CO)O2)cc1Br | -4.26% | –
10 | C[N+](C)(C)CCOC(N)=O | 2.42% | –
11 | NC(=O)c1ncn([C@@H]2O[C@H](CO)[C@@H](O)[C@H]2O)c1O | -1.2% | –
12 | CC(C)(Oc1ccc(C2CC2(Cl)Cl)cc1)C(=O)O (centres undefined) | -0.971% | –
13 | C[N+](C)(C)CCCCCC[N+](C)(C)C | – | inactive
14 | CCN1CCC[C@H]1CNC(=O)c1cc(S(N)(=O)=O)ccc1OC | -3.06% | –
15 | CC(CCc1ccccc1)NCC(O)c1ccc(O)c(C(N)=O)c1 (centres undefined) | -1.24% | –
16 | Cc1scc2c1N(C(=O)CN1CCN(C)CC1)c1ccccc1NC2=O | -0.791% | –
17 | CC(C)NCC(O)c1ccc(NS(C)(=O)=O)cc1 (centres undefined) | -2.63% | –

Row | Compound | activation | outcome
18 | CCOC(=O)C1=C(C)NC(C)=C(C(=O)OC)C1c1cccc([N+](=O)[O-])c1 (centres undefined) | -0.249% | –
19 | CC(C)C(=O)c1c(C(C)C)nn2ccccc12 | -1.23% | –
20 | Cc1nc2ccccn2c(=O)c1CCN1CCC(C(=O)c2ccc(F)cc2)CC1 | -0.871% | –
21 | NC(N)=NC(=O)Cc1c(Cl)cccc1Cl | -3.77% | –
22 | CC(N=C(NC#N)Nc1ccncc1)C(C)(C)C (centres undefined) | -4.53% | –
23 | CC(C)NCC(O)c1cc(O)cc(O)c1 (centres undefined) | 0.82% | –
24 | N[C@@H](COP(=O)(O)O)C(=O)O | -0.864% | –
25 | CC(C)(C)NC[C@H](O)COc1nsnc1N1CCOCC1 | -4.42% | –
26 | CCO/C([O-])=N/c1c[n+](N2CCOCC2)no1 | 0.993% | –
27 | OCCN1CCN(CC/C=C2/c3ccccc3Sc3ccc(C(F)(F)F)cc32)CC1 | -4.59% | –
28 | CCN(CC)CCOC(=O)c1ccc(N)cc1 | 1.92% | –
29 | O=C(O)CN(CCN(CC(=O)O)CC(=O)O)CCN(CC(=O)O)CC(=O)O | -2.97% | –
30 | NC/C=C/C(=O)O | 4.31% | –
31 | C1COC(NC(C2CC2)C2CC2)=N1 | -5.11% | –
32 | CN(C)C(=O)Oc1ccc[n+](C)c1 | -4.55% | –
33 | Cc1nc2c([nH]1)c(=O)n(C)c(=O)n2Cc1ccco1 | 0.44% | –
34 | CCN(CC)CCNC(=O)c1ccc(N)cc1 | -0.55% | –
